The assay has as its system HL-1. The experiment in a line: protection of cardiomyocytes from stress damage, SAR follow-up, cell-based, panel, H9c2 and HL-1, ATP luminescence, set 2 (AID 651871).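 Also: cells exposed to stressor for 2 h before ATP readout; reference of the scale not given here.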 Conditions: H9c2/HL-1 cardiomyocytes, 2-deoxyglucose stress, with 2-deoxyglucose.
[1] abbreviates: run 2, at 79 µM (top of the series).

SMILES strings stand for the structures. Values joined by “and” are separate entries in the source; they are usually repeats but may differ in a detail not shown here. Identical values can stand only once.

Regarding `CCOC(=O)c1cccc(NC(=O)CNC(=O)c2cc(-c3cc(OC)c(OC)c(OC)c3)nc3ccccc23)c1`, the activity (protection/inhibition) under setting [1] stood at 75.9%.

In the case of `COc1ccc2nc(-c3cc(OC)c(OC)c(OC)c3)cc(C(=O)NCC(=O)Nc3ccc(C(C)=O)cc3)c2c1`, the activity (protection/inhibition) under setting [1] was determined as 54.8%.

In the case of `COc1ccc2c(c1OC)C(=O)N1c3ccccc3C(=O)N(Cc3cccc(Cl)c3Cl)C21` (centres undefined), the activity (protection/inhibition) reads like this: (run 2, at 19.8 µM (top of the series)) 23.7%; under setting [1], 27.7% and -9.62%.

For the origin of these results see PubChem BioAssay AID651871 (Sanford-Burnham Center for Chemical Genomics, 2012).
